Records with an inconclusive call do not appear. The source made the active and inactive calls. Unless noted, calls come from the whole dose curve; as a rule, active = well fitted curve in the direction sought with a large enough effect in the repeat runs; inconclusive = weak or mixed curves; inactive = no such curve, though single readings can be large; an effect the other way counts as inactive or inconclusive.
Tests used:
[1] = qHTS assay to identify small molecule agonists of the progesterone receptor (PR) signaling pathway - cell viability counter screen (AID 1346799; calls by dose curve; note: nearly all actives have a fitted effect of over 45% in size); settings: PR-UAS-bla HEK293T viability, CellTiter-Glo luminescence, 16 h; series mostly up to 92.4 µM
Outline: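 HEK293T PR-UAS-bla, 3,000 cells/well, 2% charcoal-stripped FBS; 6 h settle, compound 16 h at 37C/5% CO2; LiveBLAzer 2 h RT, then CellTiter-Glo 30 min RT, luminescence read.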

[2] = qHTS assay to identify small molecule antagonists of the TGF-beta/Smad signaling pathway - cell viability counter screen (AID 1346824); settings: SBE-bla HEK293T viability, CellTiter-Glo luminescence; series mostly up to 76.8 µM; note: nearly all actives have a fitted effect of over 50% in size
Outline: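 Cytotoxicity counter-screen run in the same wells as the beta-lactamase Smad reporter read: CellTiter-Glo luminescence after 30 min at room temperature. HEK 293T SBE-bla cells had 5 hr compound exposure at 37 C with TGF-beta1 (0.25 ng/mL stock).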

[3] = qHTS assay to identify small molecule agonists of the TGF-beta/Smad signaling pathway - cell viability counter screen (AID 1346829); settings: SBE-bla HEK293T viability, CellTiter-Glo luminescence, 5 h; series mostly up to 76.8 µM; note: top concentration of the series differs between compounds; nearly all actives have a fitted effect of over 45% in size
Outline: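 After overnight seating at 37 C and 5% CO2, reporter cells got compounds for 5 hr and FRET substrate for 2 hr; cell viability then came from CellTiter-Glo luminescence.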

[4] = qHTS assay to identify small molecule agonists of the TGF-beta/Smad signaling pathway (AID 1346859; active = well fitted activation curve with a large enough effect in the signal ratio in the repeat runs, not every such curve was filed as active; the % refers to the signal ratio); settings: SBE-bla HEK293T, TGF-beta/Smad beta-lactamase reporter, 5 h; series mostly up to 76.8 µM
Outline: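 Read-out: fluorescence at 460 and 530 nm (405 nm excitation) after a 2 hr room-temperature incubation with beta-lactamase FRET substrate. SBE-bla HEK 293T cells had been treated with test compounds for 5 hr at 37 C.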

[5] = biological target: Thyrotropin-releasing hormone receptor (Homo sapiens) (UniProt P34981); assay: qHTS assay to identify small molecule antagonists of the thyrotropin-releasing hormone receptor (TRHR) signaling pathway (AID 1346877; active = well fitted inhibition curve with a large enough effect in the repeat runs, not every such curve was filed as active); settings: TRHR-HEK293, TRH-induced calcium fluorescence, antagonist mode; series mostly up to 51.3 µM
Outline: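 Overnight-plated (18 h, 37 °C) HEK293 cells expressing TRHR were dye-loaded 2 h, treated with compound, then stimulated with TRH at 1 nM final. Fluorescence intensity was captured every second for 3 min.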

[6] = biological target: Thyrotropin-releasing hormone receptor (Homo sapiens) (UniProt P34981); assay: qHTS assay to identify small molecule agonists of the thyrotropin-releasing hormone receptor (TRHR) signaling pathway (AID 1346891; calls by dose curve;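 note: HEK293 cells expressing TRHR with calcium dye readout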); settings: TRHR-HEK293 calcium fluorescence, agonist mode; series mostly up to 57.6 µM
Outline: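 HEK293/TRHR cells, 1500 per well, 18 h 37 °C; Ca dye 2 h 37 °C; pin-tool compound addition (agonist mode); kinetic fluorescence 3 min, 1 s reads; 15 concentrations, triplicate.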

[7] = Caspase-3/7 induction in CHO-K1 cells by small molecules, qHTS cell viability counter screen (AID 1346979); settings: CellTiter-Fluor fluorescence, 17 h; series mostly up to 92.4 µM; note: nearly all actives have a fitted effect of over 35% in size; note: potency is the fitted concentration of half-maximal effect
Outline: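 CHO-K1 wt, 1,500 cells/well; 5hr pre-incubation 37C/5% CO2; compound pin transfer (DMSO); 16hr exposure; CellTiter-Fluor added, 1hr, fluorescence read.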

[8] = Caspase-3/7 induction in CHO-K1 cells by small molecules, qHTS assay (AID 1346980); settings: CHO-K1 caspase-3/7 induction, Caspase-Glo luminescence, 17 h; series mostly up to 92.4 µM; note: nearly all actives have a fitted effect of over 15% in size
Outline: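 Luminescent Caspase-Glo 3/7 read (30min, room temperature) quantified apoptosis induction. Cells were wild-type CHO-K1, treated with compound for 17hr at 37 C and 5% CO2.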

[9] = Caspase-3/7 induction in HepG2 cells by small molecules, qHTS cell viability counter screen (AID 1346981); settings: CellTiter-Fluor fluorescence, 17 h; series mostly up to 92.4 µM; note: nearly all actives have a fitted effect of over 30% in size
Outline: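 Treatment of HepG2 cells with DMSO-delivered compounds ran 16 hr at 37 C following a 5-hr pre-incubation of 2,000 cells/well. CellTiter-Fluor fluorescence, read after 1 hr, served as the viability measure in a qHTS format.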

[10] = qHTS assay to identify small molecule agonists of the estrogen receptor alpha (ER-alpha) signaling pathway in the presence of an antagonist - cell viability counter screen (AID 1259386); settings: VM7Luc4E2 viability, CellTiter-Fluor fluorescence, 22 h; series mostly up to 92.4 µM;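 note: cells exposed to compounds for 22 h at 37 °C before the viability read; nearly all actives have a fitted effect of over 30% in size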
Outline: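 The test measures whether compounds kill ER-alpha reporter cells (VM7Luc4E2) under antagonist co-treatment (ICI-182,780, 10.0nM). Fluorescence from CellTiter-Fluor is read after a 22hr exposure.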

[11] = qHTS assay to identify small molecule antagonists of the progesterone receptor (PR) signaling pathway - cell viability counter screen (AID 1346798); settings: PR-UAS-bla HEK293T viability, CellTiter-Glo luminescence, 16 h; series mostly up to 42.5 µM; note: nearly all actives have a fitted effect of over 50% in size
Outline: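 Luminescence readout (CellTiter-Glo, 30 min, RT) of viability in PR-UAS-bla HEK293T cells exposed to compound and R5020 agonist for 16 hr at 37C, 5% CO2; run in the same wells as the beta-lactamase reporter read.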

[12] = Human pregnane X receptor (PXR) small molecule agonists, qHTS cell viability counter screen (AID 1346977); settings: PXR-Luc HepG2 viability, CellTiter-Fluor, 24 h; series mostly up to 92.4 µM; note: nearly all actives have a fitted effect of over 50% in size; note: potency is the fitted concentration of half-maximal effect
Outline: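 Fluorescence read-out (CellTiter-Fluor) of viability in PXR-Luc HepG2 cells, multiplexed with the luciferase agonist read. Compounds in DMSO added after 5hr plating; 24hr total exposure at 37C, 5% CO2.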

[13] = Caspase-3/7 induction in HepG2 cells by small molecules, qHTS assay (AID 1346978); settings: HepG2 caspase-3/7 activation, Caspase-Glo luminescence, 17 h; series mostly up to 92.4 µM; note: nearly all actives have a fitted effect of over 15% in size
Outline: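 Caspase-3/7 induction was measured by Caspase-Glo 3/7 luminescence (30 min, room temperature) after a 17 hr compound exposure of wild-type HepG2 cells seeded at 2,000 per well and pre-incubated 5 hr.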

[14] = biological target: Nuclear receptor subfamily 1 group I member 2 (Homo sapiens) (UniProt O75469); assay: Human pregnane X receptor (PXR) small molecule agonists, qHTS assay (AID 1346982); settings: PXR-Luc HepG2, CYP3A4 luciferase reporter, 24 h; series mostly up to 92.4 µM; note: nearly all actives have a fitted effect of over 35% in size; note: potency is the fitted concentration of half-maximal effect
Outline: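 Stable HepG2 line reporting PXR-mediated CYP3A4 expression via luciferase. Treatment: 24 hr with compounds in DMSO at 37 C. Detection: ONE-Glo luminescence.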

[15] = biological target: Progesterone receptor (Homo sapiens) (UniProt P06401); assay: qHTS assay to identify small molecule agonists of the progesterone receptor (PR) signaling pathway (AID 1346784; calls by dose curve; note: nearly all actives have a fitted effect of over 30% in size); settings: PR-UAS-bla HEK293T, beta-lactamase FRET ratio, 16 h; series mostly up to 92.4 µM
Outline: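 HEK 293T PR-UAS-bla reporter cells, 2% charcoal-stripped FBS; 6 hr settle at 37C/5% CO2, compound (DMSO) 16 hr, LiveBLAzer B/G FRET substrate 2 hr RT, fluorescence intensity read.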

[16] = biological target: Progesterone receptor (Homo sapiens) (UniProt P06401); assay: qHTS assay to identify small molecule antagonists of the progesterone receptor (PR) signaling pathway (AID 1346795; active = well fitted inhibition curve with a large enough effect in the signal ratio in the repeat runs, not every such curve was filed as active; the % refers to the signal ratio); settings: PR-UAS-bla HEK293T, beta-lactamase FRET ratio, 16 h; series mostly up to 92.4 µM
Outline: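 Beta-lactamase reporter, HEK293T PR-UAS-bla line; 2% charcoal-stripped FBS; 6 hr pre-incubation, 37C/5% CO2. Compound + R5020 1 nM final, 16 hr. LiveBLAzer B/G FRET substrate, 2 hr RT; fluorescence intensity read.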

[17] = biological target: Nuclear receptor subfamily 1 group I member 2 (Rattus norvegicus) (UniProt Q9R1A7); assay: Rat pregnane X receptor (rPXR) activation by small molecules, qHTS assay (AID 1346983); settings: rPXR luciferase reporter cells, One-Glo luminescence, 24 h; max activation: hits give high values; note: nearly all actives have a fitted effect of over 20% in size
Outline: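 Luminescent readout (One-Glo luciferase, 30 min room temperature) followed 24 hr compound treatment at 37 C of rPXR cells plated 2,000 per well and preincubated 5hr; qHTS format with compounds delivered in DMSO.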
% is set by controls: 0 for no effect and ±100 for the full control effect.

Chain of Progesterone receptor (Homo sapiens) (P06401 whole entry, looked up): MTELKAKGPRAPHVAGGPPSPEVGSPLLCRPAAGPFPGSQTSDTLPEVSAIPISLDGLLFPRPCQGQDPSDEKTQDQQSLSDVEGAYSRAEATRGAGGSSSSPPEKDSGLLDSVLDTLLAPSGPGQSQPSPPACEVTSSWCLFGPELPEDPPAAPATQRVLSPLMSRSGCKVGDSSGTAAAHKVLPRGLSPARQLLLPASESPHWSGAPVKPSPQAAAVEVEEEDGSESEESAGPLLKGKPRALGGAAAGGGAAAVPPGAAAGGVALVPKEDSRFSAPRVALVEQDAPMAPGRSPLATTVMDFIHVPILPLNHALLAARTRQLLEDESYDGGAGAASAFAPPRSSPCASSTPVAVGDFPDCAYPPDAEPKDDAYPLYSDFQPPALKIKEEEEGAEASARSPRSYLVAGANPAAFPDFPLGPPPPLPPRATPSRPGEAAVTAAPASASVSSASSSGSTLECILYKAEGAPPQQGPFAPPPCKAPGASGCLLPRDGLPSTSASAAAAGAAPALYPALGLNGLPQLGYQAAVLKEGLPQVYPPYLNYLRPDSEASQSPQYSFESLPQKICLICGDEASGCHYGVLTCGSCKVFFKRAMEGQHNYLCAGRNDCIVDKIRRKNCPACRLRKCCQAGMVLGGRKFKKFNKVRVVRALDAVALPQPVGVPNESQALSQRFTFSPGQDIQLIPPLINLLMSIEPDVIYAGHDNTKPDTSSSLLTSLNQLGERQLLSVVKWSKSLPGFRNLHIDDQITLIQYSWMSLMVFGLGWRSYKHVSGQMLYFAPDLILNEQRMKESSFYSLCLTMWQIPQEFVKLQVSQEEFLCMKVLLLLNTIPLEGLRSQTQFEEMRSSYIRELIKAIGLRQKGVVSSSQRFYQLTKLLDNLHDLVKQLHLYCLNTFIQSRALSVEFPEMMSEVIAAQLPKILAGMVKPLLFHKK
Chain of Thyrotropin-releasing hormone receptor (Homo sapiens) (P34981 whole entry, looked up): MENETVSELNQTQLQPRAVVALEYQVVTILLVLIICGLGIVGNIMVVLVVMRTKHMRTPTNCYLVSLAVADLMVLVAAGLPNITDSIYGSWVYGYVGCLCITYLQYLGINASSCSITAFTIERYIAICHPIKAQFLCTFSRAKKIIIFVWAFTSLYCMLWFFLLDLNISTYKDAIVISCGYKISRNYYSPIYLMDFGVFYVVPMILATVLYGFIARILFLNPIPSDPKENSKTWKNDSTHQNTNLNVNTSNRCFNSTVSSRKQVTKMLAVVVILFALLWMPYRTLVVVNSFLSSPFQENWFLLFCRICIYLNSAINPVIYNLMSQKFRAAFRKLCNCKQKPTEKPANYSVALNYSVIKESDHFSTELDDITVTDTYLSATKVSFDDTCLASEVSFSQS
Chain of Nuclear receptor subfamily 1 group I member 2 (Homo sapiens) (O75469 whole entry, looked up): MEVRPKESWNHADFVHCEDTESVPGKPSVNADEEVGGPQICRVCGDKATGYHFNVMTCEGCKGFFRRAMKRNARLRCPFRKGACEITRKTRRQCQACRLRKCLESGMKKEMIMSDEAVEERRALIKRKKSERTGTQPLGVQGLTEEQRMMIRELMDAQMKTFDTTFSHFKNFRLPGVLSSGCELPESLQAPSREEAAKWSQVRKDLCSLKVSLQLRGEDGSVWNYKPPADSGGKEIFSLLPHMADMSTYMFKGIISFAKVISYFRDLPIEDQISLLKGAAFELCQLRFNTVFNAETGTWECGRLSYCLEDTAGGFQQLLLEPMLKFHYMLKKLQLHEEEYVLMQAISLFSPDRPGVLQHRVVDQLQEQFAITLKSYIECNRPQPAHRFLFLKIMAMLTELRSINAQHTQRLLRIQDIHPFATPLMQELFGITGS
Chain of Nuclear receptor subfamily 1 group I member 2 (Rattus norvegicus) (Q9R1A7 whole entry, looked up): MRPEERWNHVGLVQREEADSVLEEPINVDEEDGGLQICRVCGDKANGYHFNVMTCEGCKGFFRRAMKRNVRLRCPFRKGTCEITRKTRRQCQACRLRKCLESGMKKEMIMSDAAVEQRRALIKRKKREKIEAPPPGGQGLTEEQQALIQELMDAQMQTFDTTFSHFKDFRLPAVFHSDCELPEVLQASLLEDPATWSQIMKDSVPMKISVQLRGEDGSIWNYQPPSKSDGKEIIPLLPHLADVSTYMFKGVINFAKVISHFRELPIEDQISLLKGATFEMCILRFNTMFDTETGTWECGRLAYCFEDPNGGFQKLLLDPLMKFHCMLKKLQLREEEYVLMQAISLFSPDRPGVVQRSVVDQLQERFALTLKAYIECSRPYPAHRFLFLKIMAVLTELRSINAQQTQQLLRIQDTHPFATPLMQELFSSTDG

CC(C)CC(=O)OCc1ccccc1
inactive: Potency [1] | outcome [2] | outcome [3] | outcome [4] | outcome [5] | Potency [6] | Potency [7] | outcome [8] | Potency [9]

Cc1ccccc1C(=O)Nc1ccc(C(=O)N2CCCC(O)c3cc(Cl)ccc32)c(C)c1 (stereo not drawn)
inactive: Potency [10] | Potency [11] | outcome [2] | outcome [3] | outcome [4] | outcome [5] | Potency [6] | Potency [12] | Potency [13] | outcome [8] | Potency [9] | Potency [14]

CC1=C(CC(=O)O)c2cc(F)ccc2/C1=C\c1ccc(S(C)(=O)=O)cc1
inactive: Potency [15] | Potency [16] | Potency [11] | Potency [1] | outcome [2] | outcome [3] | outcome [5] | Potency [6] | Potency [12] | Potency [13] | outcome [8] | Potency [9] | Potency [14]

O=C(O)CN(CCN(CC(=O)O)CC(=O)O)CCN(CC(=O)O)CC(=O)O
inactive: activity change, negative = cytotoxicity [10] -0.23% [at 19 µM] | activation [15] 9.07% [at 19 µM] | activity change, negative = inhibition [16] -12.7% [at 18.9 µM] | activity change, negative = cytotoxicity [1] -4.49% [at 19 µM] | viability change, negative = cytotoxic [2] 3.31% [at 15.8 µM] | activity change, negative = cytotoxicity [3] 9.66% [at 15.8 µM] | activity, negative = inhibition [5] 0.832% [at 10.5 µM] | activation [6] -0.051% [at 11.8 µM] | caspase activation [13] 0.916% [at 19 µM] | caspase-3/7 activation [8] 5.14% [at 19 µM] | activation [14] 8.36% [at 19 µM]
active: Potency [7] 13 µM

CCN(O)CC
active: Potency [12] 30 µM | Potency [7] 26.7 µM | Potency [14] 59.8 µM
inactive: Potency [10] | Potency [15] | Potency [16] | Potency [1] | outcome [2] | outcome [3] | outcome [4] | outcome [8] | Potency [9]

CC1(O)CSC(C)(O)CS1 (stereo not drawn)
inactive: Potency [10] | Potency [15] | Potency [16] | Potency [11] | outcome [2] | outcome [3] | outcome [4] | outcome [5] | Potency [6] | Potency [13] | Potency [7] | outcome [8] | Potency [14]

CCCCOc1cc(C(=O)NCCN(CC)CC)c2ccccc2n1
inactive: Potency [10] | Potency [15] | outcome [2] | outcome [3] | outcome [4] | Potency [6] | Potency [13] | outcome [8] | max activation [17] -1.11%
active: Potency [12] 21.1 µM

NC(=O)Cc1cccc(C(=O)c2ccccc2)c1N
inactive: Potency [10] | Potency [15] | Potency [16] | Potency [11] | outcome [2] | outcome [3] | outcome [4] | Potency [13] | Potency [7] | outcome [8] | Potency [9] | Potency [14]

— PubChem BioAssay (Tox21)
